High-throughput results from PubChem BioAssay.
TDP1 cell CPT: growth inhibition of DT40 Tdp1-/-;hTDP1 cells with camptothecin (screen for TDP1 inhibitors); chicken DT40 Tdp1-/-;hTDP1 cells + 20 nM CPT, ATP luminescence, 48 h; 420,000 compounds, 12% hits; Potency, µM (doses to about 46.2 µM), for inactives: at the top dose activity change, negative = growth inhibition, usual class: inhibitors; AID 686979; also: potency is read from the fitted curve at half-maximal effect; % is scaled to controls: 0 for no effect and ±100 for the full control effect; nearly all actives have a fitted effect of over 55% in size
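Cell growth measured by CellTiter-Glo luminescence after a minimum 48 h, 37 C compound exposure with 20 nM CPT in Tdp1-knockout DT40 cells stably expressing hTDP1, seeded 400/well; qHTS titration format.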
Chronic BCR inh: inhibitors of chronic active B-cell receptor signaling; ABC-DLBCL IkBa-CBG/CBR reporter, luminescence ratio, 4 h; Potency, µM (titrated, usually from 46.1 µM), inactives show at the highest dose activity change, negative = inhibition, most hits filed as inhibitors; 340,000 compounds, 0.05% hits; active = well fitted inhibition curve with a large enough effect in the signal ratio, with a control signal flat, not every such curve was filed as active; inconclusive = small, poorly fitted or top-dose-only effect, or effect the other way, or a change in a side signal; the % refers to the signal ratio;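 also: potency is read from the fitted curve at half-maximal effect; plate controls were basal doxycycline-induced cells for no effect and cells given 10 µM MG132 for full effect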
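TMD8 ABC-DLBCL cells carrying doxycycline-inducible green luciferase fused to IkappaBalpha plus unfused red luciferase were exposed to compounds (up to 46 uM) for 4 hrs at 37C. Activity came from the overlap-corrected green/red luminescence ratio.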
MCF10A rerep: DNA re-replication induction in MCF 10a cells; Potency, µM (highest dose often 46.1 µM), for the others: at the highest dose activity, positive = re-replication, usual class: activators; MCF 10A DNA re-replication, Hoechst nuclear intensity, 48 h; AID 624296; 350,000 compounds, 2.9% hits; also: potency is read from the fitted curve at half-maximal effect; % of control where 0% means no effect; nearly all actives have a fitted effect of over 50% in size
DT40 TDP1 no CPT: qHTS for Inhibitors of human tyrosyl-DNA phosphodiesterase 1 (TDP1): qHTS in cells in absence of CPT. DT40 Tdp1-/- hTDP1 cells, no CPT, ATP luminescence, 48 h. Potency, µM (doses to about 46.2 µM), for the others: at the top dose activity change, negative = growth inhibition, most hits filed as inhibitors. 420,000 compounds, 15% hits; also: potency is read from the fitted curve at half-maximal effect; % is scaled to controls: 0 for no effect and ±100 for the full control effect; nearly all actives have a fitted effect of over 55% in size
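Luminescent ATP content (CellTiter-Glo) served as the growth readout. Knockout chicken DT40 cells expressing human TDP1 were exposed to compounds without camptothecin for a minimum 48 hr at 37 °C.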
IL1B secr inh: blocks inflammasome-driven IL-1 beta release | 360,000 compounds, 4.7% hits | AID 743279 | THP-1 LPS/ATP IL-1B secretion, AlphaLISA, 16 h; active compounds read low | activity change, % at 57.5 µM; in the data active = activity change below about -50%; inconclusive = mostly about -30% to -49%; also: % is scaled to controls: 0 for no effect and ±100 for the full control effect
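THP-1 cells pretreated 1 hr with compounds (up to 57.5 uM final), then stimulated with LPS (250 ng/mL final) plus ATP (1.25 mM final); secreted IL-1B measured by AlphaLISA after 16 hr, decreased signal indicating inhibition.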
SW480 rerep: inducers of DNA re-replication in SW480 colon cancer cells; SW480 DNA re-replication, Hoechst DNA content imaging, 48 h; Potency, µM (titrated, usually from 46.1 µM), for the others: at the top dose re-replication activation, hits mostly activators; 340,000 compounds, 1.8% hits; also: potency is read from the fitted curve at half-maximal effect; % of control where 0% means no effect; nearly all actives have a fitted effect of over 55% in size
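Image-based read-out: total Hoechst fluorescence of nuclei (405 nm excitation, 500-530 nm emission), with hits raising the fraction of high-intensity nuclei. SW480 colon cells incubated 48 hr with compounds at 37 C.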
* marks the source's active call; other numbers are inactive results; u = inconclusive; x = not tested or not shown. Rows were chosen to be rich in hits. Some 19% of all compounds tested hit in one or more screens of this group. Unless noted, calls follow the shape of the dose curve; as a rule, active = well fitted curve in the direction sought with a large enough effect; inconclusive = small, poorly fitted or top-dose-only effect, or another doubt; inactive = no such curve, though single readings can be large; an effect the other way counts as inactive or inconclusive.

SMILES | TDP1 cell CPT | Chronic BCR inh | MCF10A rerep | DT40 TDP1 no CPT | IL1B secr inh | SW480 rerep
CCOc1ccc(NC(=O)CN(C)C(=O)Cn2cnc3c2c(=O)n(C)c(=O)n3C)cc1OCC | -11% | 5% | 1% | -27% | 9 | -5%
N#CCC(=O)Nc1ccc(C(=O)OCC(=O)N2CCN(C(=O)c3ccco3)CC2)cc1 | 6% | u | -2% | 2% | 12 | -3%
COc1ccc(CNC(=O)O[C@H]2Cn3c(=O)ccc(=O)n3[C@@H]3CN(S(=O)(=O)c4ccc(C)cc4)C[C@]23O)cc1OC | -26% | x | x | -25% | -8 | x
CC(=O)Nc1ccc(-c2ccnc3c2CC(C(=O)Nc2ccc(Cl)c(C(F)(F)F)c2)O3)cc1 (stereo not drawn) | 21µM* | x | x | u | u | x
CCCCCCCCN1C(=O)[C@H](CC(=O)N2CCC(c3ccccc3)CC2)C[C@@]2(C(=O)OC)CCCCC=C12 | u | x | x | 18µM* | -18 | x
CCN(Cc1ccccc1)C(=O)CN1C(=O)COc2ccc(S(=O)(=O)N3CCCCCC3)cc21 | 21µM* | 10% | 2% | 23µM* | 0 | -15%
N#Cc1ccc(CN2CCC3(CC2)CCN(C(=O)c2ccncc2)CC3)cc1 | 0% | x | x | -9% | x | x
CCOC(=O)N1CCN(S(=O)(=O)c2ccc(C(=O)Nc3sc4c(c3C(=O)OC)CCN(C)C4)cc2)CC1 | u | -6% | u | u | -100* | u
C=CCn1c(C)cc(C(=O)CSc2nnc3n(CCC)c(=O)c4ccccc4n23)c1C | 21µM* | x | -4% | 18µM* | 5 | -5%
Cc1ccccc1C(=O)Nc1ccc(N2CCCC2)cc1 | u | u | 0% | -1% | -55* | -13%
O=C(Nc1ccccc1)OC1CCCCc2cccnc21 (stereo not drawn) | 6% | u | 3% | u | -12 | -16%
COc1ccccc1NC(=O)N1CCC(NC(=O)C2CCCCC2)CC1 | -4% | 1% | 1% | -27% | -5 | -11%
O=C1c2cccc(OCC(=O)N3N=C(c4cccs4)CC3c3ccc(F)cc3)c2CCN1Cc1cccnc1 (stereo not drawn) | 9.2µM* | u | u | 10µM* | -6 | x
CC(C)CNC(=O)CSc1nc2nn(-c3ccccc3)c(=O)c-2c2n1CCCCC2 | 1% | 2% | -6% | -8% | -53* | 5%
Cc1ccc2nc(-c3cc(-c4ccccc4)no3)cn2c1 | 25% | u | -2% | -17% | -16 | u
CC(C)CNC(=O)COc1ccc(Sc2ccc(OCC(=O)NCC(C)C)cc2)cc1 | u | -7% | -2% | 1.6µM* | 0 | u
CCn1c(CC2C(=O)N(C)c3ccc(Br)cc32)nc2ccccc2c1=O (stereo not drawn) | 5.2µM* | x | x | 1.5µM* | x | x
O=C(Nc1ncc(Cc2cccc(C(F)(F)F)c2)s1)c1ccc(-c2cccc([N+](=O)[O-])c2)o1 | 15µM* | 0% | u | u | -13 | 2%
Cc1[nH]c2ccccc2c1C(=O)C(=O)NCc1ccncc1 | -1% | x | -2% | -17% | 14 | -2%
Cc1cc(Br)cc2c(C(=O)NCC3CCCO3)cc(-c3cccs3)nc12 (stereo not drawn) | u | 3% | 15µM* | u | 6 | u
Cn1c(Oc2ccc(F)cc2F)c(C=O)c2ccccc21 | -12% | -1% | 5% | u | -88* | 9%
O=C(NCC(=O)N1CCC(Cc2ccccc2)CC1)c1ccc(Cl)cc1 | 16µM* | u | 15% | u | -52* | -4%
CCOC(=O)C1(C)CCN1C(=O)c1ccc(F)c(Cl)c1 (stereo not drawn) | -30% | x | x | -16% | 16 | x
COc1cc(CC(=O)Nc2ccc3nc(C)sc3c2)cc(OC)c1OC | -21% | u | -7% | u | 35 | 4%
CCCCOC(=O)/C(=C/c1cn(C)c2ccccc12)NC(=O)c1ccc(OC)cc1 | 2% | -8% | 1% | -22% | 32 | -4%
SMILES | TDP1 cell CPT | Chronic BCR inh | MCF10A rerep | DT40 TDP1 no CPT | IL1B secr inh | SW480 rerep
O=C(Nc1ccccc1NC(=O)c1ccccc1Cl)c1ccccc1Cl | -11% | 3% | 4% | -27% | 0 | 10%
CCOC(=O)N1CCN(C(=O)c2cc(COc3cccc(C(C)=O)c3)on2)CC1 | u | 2% | u | u | 0 | 2%
Cc1ccc(CNC(=O)Cc2c(C)c3cc4c(C)coc4cc3oc2=O)cc1 | -1% | x | x | -20% | x | x
CCOc1ccc(-n2c(SCC(=O)N3CCCC3)nc3c([nH]c4ccccc43)c2=O)cc1 | -7% | x | x | -5% | x | x
Cc1ccc2ccccc2[n+]1[O-] | -4% | x | x | -5% | x | x
COc1ccccc1NC(=O)/C(=C/c1cccs1)NC(=O)c1ccco1 | 14% | -1% | 2% | -23% | x | 4.6µM*
Cc1nc(NC(=O)c2ccc(F)cc2)sc1C(=O)Nc1ccc2c(c1)CCC2 | u | u | -8% | u | 3 | u
CCN1C(=O)[C@H]2[C@@H](c3ccc(-c4ccc(OC)cc4)cc3)N[C@@](CC(C)C)(C(=O)OC)[C@H]2C1=O | u | 9% | 16% | 23µM* | -2 | 0%
CCOc1cc(/C=C2\C(=O)ON=C2C)ccc1OCc1ccccc1 | u | 5% | u | 15µM* | -117* | 15%
CN(C)CCCN=Cc1c(O)n(Cc2ccc3c(c2)OCO3)c(=O)c2ccccc12 | x | 0% | x | x | x | x
N#C/C(=C\c1ccc(Cl)cc1)c1nc(-c2cc3ccccc3oc2=O)cs1 | 8% | x | x | -3% | x | x
COCCN1C(=O)CN(S(C)(=O)=O)CC1(C)C(=O)Nc1c(C)cccc1C (stereo not drawn) | -5% | x | x | 2% | 2 | x
COc1ccc(N=c2oc3c(OC)cccc3cc2C(=O)NCc2ccco2)cc1OC | 12µM* | u | u | 7.3µM* | 19 | 4%
COC(=O)c1c(C)nc2ccccc2c1C(=O)O | 14% | 3% | -7% | -14% | -3 | -1%
CCOC(=O)C1=C(C(=O)OCC)N(CC)CCC1=O | -9% | x | u | -4% | 10 | u
CCOC(=O)Cc1csc(NC(=O)c2c(O)c3c(n(CC(C)C)c2=O)CCCC3)n1 | 21µM* | 6% | 4% | u | -1 | 8%
O=C(Nc1ccc2[nH]c(=O)[nH]c2c1)c1ccc([N+](=O)[O-])o1 | u | -2% | 5.8µM* | -19% | u | 2.9µM*
Cn1c(-c2cccc([N+](=O)[O-])c2)cnc1NCc1ccc(C#N)cc1 | u | 4% | -1% | u | -11 | -36%
Cn1c(SCc2ccc(C#N)cc2Cl)nc2ccccc21 | -26% | u | 3% | -10% | -71* | 0%
